Screening data from PubChem.
PGK inhibitor = blocks T. brucei phosphoglycerate kinase | P07378 | PGK/GAPDH coupled, Kinase-Glo luminescence, 60 min | Potency, µM (highest dose often 57.5 µM), for inactives: at the top dose activity change, negative = inhibition, most hits filed as inhibitors | 0.043% of 380,000 active | AID 602233; also: % is scaled to controls: 0 for no effect and ±100 for the full control effect; nearly all actives have a fitted effect of over 60% in size
Target sequence (P07378 whole entry, looked up): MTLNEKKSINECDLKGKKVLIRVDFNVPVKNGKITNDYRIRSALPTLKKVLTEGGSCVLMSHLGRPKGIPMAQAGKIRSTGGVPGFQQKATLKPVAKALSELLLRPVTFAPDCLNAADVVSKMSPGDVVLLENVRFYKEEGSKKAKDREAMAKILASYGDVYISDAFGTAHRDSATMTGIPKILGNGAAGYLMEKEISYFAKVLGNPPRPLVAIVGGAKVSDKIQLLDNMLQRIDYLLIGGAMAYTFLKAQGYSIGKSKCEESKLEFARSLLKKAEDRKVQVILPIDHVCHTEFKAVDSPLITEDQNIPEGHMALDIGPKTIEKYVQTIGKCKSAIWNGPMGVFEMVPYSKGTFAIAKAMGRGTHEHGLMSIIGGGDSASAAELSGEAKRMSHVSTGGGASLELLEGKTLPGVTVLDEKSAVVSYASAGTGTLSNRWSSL
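Recombinant glycosomal PGK reaction used 1,3-bisphosphoglycerate generated in-well by GAPDH (100nM final) in 100mM TEA pH 7.6, 5mM MgCl2, 0.01% Tween-20. After 60 minutes at room temperature, ATP was read by Kinase-Glo Plus luminescence end-point.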
Pol iota inh = DNA polymerase iota (human) inhibition; Pol iota fluorescent replication assay, 10 min; Potency, µM (highest dose often 115 µM), for inactives: at the highest dose activity, negative = inhibition, usual class: inhibitors; 1% of 390,000 active; AID 588590
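Fluorescent replication assay read twice, at 0 min and 10 min after adding 50 nM (final) substrate. Enzyme (10 nM) and compounds were first incubated 15 min at room temperature; enzyme-free buffer wells were negative controls.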
POLB inh = DNA polymerase beta (human) inhibition; AID 485314; Potency, µM (highest dose often 114 µM), for inactives: at the highest dose activity change, negative = inhibition, usual class: inhibitors; Pol beta primer extension/strand displacement, fluorescence kinetic; 1.3% of 340,000 active; also: % is scaled to controls: 0 for no effect and ±100 for the full control effect
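Curves were derived by four-parameter Hill fits of normalized qHTS data. The kinetic fluorescent primer-extension read was taken at 0 and 10 min after 50 nM substrate, following a 15 min room-temperature preincubation of 10 nM enzyme with compounds.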
FEN1 inhibitor = human FEN1 inhibition | P39748 | Recombinant FEN1 flap cleavage, fluorescence, 15 min | Potency, µM (highest dose often 114 µM), inactives show at the highest dose activity change, negative = inhibition, actives largely listed as inhibitors | 0.35% of 390,000 active; also: % is scaled to controls: 0 for no effect and ±100 for the full control effect; nearly all actives have a fitted effect of over 65% in size
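In this screen, 50 nM flap DNA substrate was added to 10 nM FEN1 pretreated with compound for 15 min at room temperature; cleavage was followed with reads at 0 and 15 min, and Hill fitting gave concentration–response parameters.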
POLH inh = blocks human DNA polymerase eta activity | Q9Y253 | recombinant Pol eta, fluorescent DNA replication assay | Potency, µM (series often up to 114 µM), for the others: at the top dose activity change, negative = inhibition, actives largely listed as inhibitors | 1.2% of 390,000 active | AID 588591; also: % is scaled to controls: 0 for no effect and ±100 for the full control effect
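Pol eta (10 nM) was preincubated with compounds for 15 min at room temperature, after which fluorescent replication substrate (50 nM final) was added to start the reaction. Fluorescence was read kinetically at 0 and 10 min.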
POLK inh = DNA polymerase kappa (human) inhibition; purified Pol kappa, fluorescent DNA synthesis assay, 10 min; AID 588579; Potency, µM (series often up to 107 µM), for the others: at the top dose activity, negative = inhibition, usual class: inhibitors; 0.53% of 400,000 active; also: % is scaled to controls: 0 for no effect and ±100 for the full control effect
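Fluorescent qHTS in 1536-well format: enzyme (10 nM) and compound sat 15 min at room temperature before 50 nM substrate (final) was added. Signal taken at 0 and 10 min; no-enzyme buffer wells were negative controls.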
Numbers without * were called inactive; i = inactive; ? = inconclusive; . = no result given; ! = not active in a repeat; [ ] = dose if it differs, or a comment. Rows were chosen to be rich in hits. Some 2.4% of all compounds tested hit in one or more screens of this group. Calls follow the shape of the dose curve; as a rule, active = well fitted curve in the direction sought with a large enough effect; inconclusive = small, poorly fitted or top-dose-only effect, or another doubt; inactive = no such curve, though single readings can be large; an effect the other way counts as inactive or inconclusive. Potency is read from the fitted curve at half-maximal effect.

SMILES	PGK inhibitor	Pol iota inh	POLB inh	FEN1 inhibitor	POLH inh	POLK inh
Cc1ccc(/C=C2/C(=O)NC(=O)N(CCc3ccc(F)cc3)C2=O)s1	-7%	5%	39%	-6%	2%	2%
CCC(C)N1C(=O)/C(=C\c2cc3c4c(c2)CCCN4CCC3)C(=O)NC1=S (stereo not given)	-3%	?	45µM*	8%	?	-34%
COC1=CC(=O)O[C@H](/C=C/c2ccc3c(c2)OCO3)C1	.	.	.	.	.	13%[60.1 µM]
COC(=O)C1=C(c2ccc3ccccc3c2)C[C@@H]2CC[C@H]1N2C(=O)NCc1ccco1	-3%	-28%	.	-16%	35µM*	?
COc1ccc2[nH]c3c(c2c1)CCN=C3C	3%	-14%	.	50µM*	-8%	-16%
NC(Cc1ccc(N(CCCl)CCCl)cc1)C(=O)O (stereo not given)	.	-13%[58.9 µM]	-10%[57.1 µM]	9%[57.1 µM]	-2%[57.1 µM]	0%[60.1 µM]
CN(C)C1C(=O)C(C(N)=O)=C(O)C2(O)C(=O)C3=C(O)c4c(O)cccc4C(C)(O)C3C(O)C12 (stereo not given)	i	-8%	11µM*	-8%	-9%	-4%
CN1CCN(c2ccc(/C=C3\C(=O)NC(=S)N(c4cccc(Br)c4)C3=O)o2)CC1	-13%	?	-5%	?	?	-17%
C[C@H]1COC2=C1C(=O)C(=O)c1c2ccc2c1CCCC2(C)C	-9%	22µM*	22µM*	?	35µM*	?
CC[C@H](C)[C@H](NC(=O)[C@@H](N)Cc1ccc(O)cc1)C(=O)NCC(=O)N[C@@H](CO)C(=O)N[C@@H](CCCN=C(N)N)C(N)=O	.	.	.	.	.	19%[60.1 µM]
CC1OC(O[C@H]2C[C@@H](O)[C@]3(CO)[C@H]4[C@H](O)C[C@]5(C)[C@@H](C6=CC(=O)OC6)CC[C@]5(O)[C@@H]4CC[C@]3(O)C2)C(O)C(O)C1O (stereo not given in full)	.	3%	.	6%	.	9%
CC(C)C[C@H]1C(=O)N2CCC[C@H]2[C@]2(O)O[C@](NC(=O)[C@@H]3C=C4c5cccc6[nH]cc(c56)C[C@H]4N(C)C3)(C(C)C)C(=O)N12	-4%	11µM*	.	?	-5%	-25%
Cn1nc(-c2ccccc2)nc2c(=O)n(C)c(=O)nc1-2	.	-92%	.	-20%	.	-15%
COCCCNC(=O)c1c(NC(=O)c2ccco2)n(Cc2ccccc2)c2nc3ccccc3nc12	-5%	3.2µM*	10%	-13%	?	-27%
O=c1[nH]c(=S)n(Cc2ccco2)c(O)c1C=NCc1cccs1	-3%	22µM*	13µM*	-12%	22µM*	50µM*
Cc1ccc(/C=C2/C(=O)NC(=O)N(Cc3ccc(F)cc3)C2=O)o1	.	.	25%	.	.	.
CCCCNC(=O)c1c(N)n(CCCOC)c2nc3ccccc3nc12	-7%	2.5µM*	18%	?	-7%	-18%
COc1ccc(COC(=O)CCNC(=O)c2ccc(Cl)cc2)cc1	-2%	23%	.	-1%	-15%	-24%
CN1C(=O)NC(=O)/C(=C\C=C\c2ccccc2[N+](=O)[O-])C1=O	-6%	14µM*	-1%	?	?	-11%
Cc1c(C(c2ccc(F)cc2)c2c(O)c3ccccc3oc2=O)c(=O)n(-c2ccccc2)n1C (stereo not given)	9%	-19%	0%	13%	-16%	-9%
Cc1ccc(S(=O)(=O)N(CC(=O)N/N=C\c2cccs2)c2cccc3cccnc23)cc1	i	?	40µM*	-4%	?	-10%
CCCCN1C(=O)/C(=C/c2ccc(N3CCCCCC3)cc2)C(=O)NC1=S	.	.	-16%	.	.	.
COc1ccc(/C=C2/C(=O)NC(=O)N(Cc3ccco3)C2=O)cc1	.	.	10µM*	.	.	.
O=C1C=CC(=O)C(Cl)=C1	.	.	.	.	.	16µM*
CC(=O)OCC1=C[C@H]2[C@@H]3C(C)(C)[C@]3(OC(=O)Cc3ccccc3)C[C@@H](C)[C@]2(O)[C@@H]2C=C(C)C(=O)[C@@]2(O)C1	.	.	.	.	.	-3%[12 µM]
SMILES	PGK inhibitor	Pol iota inh	POLB inh	FEN1 inhibitor	POLH inh	POLK inh
CC[C@@]1(O)C(=O)OCc2c1cc1n(c2=O)Cc2cc3c(N)cccc3nc2-1	-12%	?	50µM*	?	22µM*	79µM*
CC1(C)OC(c2ccccc2)=C/C(=C/C=C2C(=O)NC(=O)NC2=O)O1	?	?	14µM*	-6%	?	-32%
COc1ccc(CCn2c(NN=C3CCCCC3)nc3c2c(=O)[nH]c(=O)n3C)cc1	-29%	18µM*	-23%	7%	?	-18%
O=C(Nc1ccc2nc(SCC(=O)N3CCCc4ccccc43)sc2c1)c1cccc(F)c1	i	-4%	?	3%	-1%	-24%
O=c1[nH]c(=O)n(Cc2ccco2)c(O)c1C=NCc1cccs1	-9%	-24%[58.9 µM]	-1%	-13%	?	?
O=C(O)CSCC(=O)N(Cc1ccccc1)c1nc(-c2ccccc2)c(-c2ccccc2)s1	-16%	50µM*	50µM*	?	?	?
COc1ccccc1NC(=O)c1oc2ccccc2c1NC(=O)COc1cccc(C)c1	i	30%	33%	-1%	-8%	3%
CCOC(=O)c1c(NS(=O)(=O)c2ccccc2)n(CCCOC)c2nc3ccccc3nc12	-21%	1.1µM*	1%	-6%	?	-22%
O=C1CC=C2C3CC4N(CCC45c4cc(O)c(O)cc4N1C25)CC3=CCBr (stereo not given)	?	40µM*	.	?	?	?
CN1C(=O)/C(=C/c2ccc(Cl)s2)C(=O)NC1=S	-2%	?	4%	-24%	?	-24%
ClCCN(CCCl)c1ccc(/C=C/c2sc3ccccc3[n+]2CCCCI)cc1	.	89µM*	.	?	.	28µM*
CCCCNC(=O)/C(C#N)=c1\s/c(=C\c2ccccc2OC(F)F)c(=O)n1CCCOC	-11%	32%	34%	-4%	-8%	-2%
CCn1cc2nc(SCc3cccc(C(F)(F)F)c3)n(Cc3ccc(OC)cc3)c(=O)c2n1	-6%	-9%	6%	?	-12%	21%
O=C1C=CC2C3C(=O)N(c4ccccc4)C(=O)C3C1N2Cc1ccccc1 (stereo not given)	-4%	?	.	5%	?	-5%
